Test [1] can be described thus: Drug repurposing screens with cells derived from glioblastoma tumor samples (AID 1345199). For activity, negative = cell killing: % is set by controls: 0 for no effect and ±100 for the full control effect. Note: nearly all actives have a fitted effect of over 40% in size. Note: potency is the fitted concentration of half-maximal effect. The settings on record: GBM patient neurospheres viability, ATP luminescence, 48 h. The gist of the method:
(§1)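 Four patient lines of CD133+ GBM neurospheres were screened at several concentrations; hits were retested in those lines plus three slower-growing GBM lines, using 48-hour treatment and ATP-based viability.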

The subject of another test is astro (control astrocytes). The test is described as above. The settings on record: viability, ATP luminescence, 48 h; series mostly up to 45.9 µM. The gist of the method: as §1
The target of test [2] is Nuclear receptor subfamily 1 group I member 2 (Rattus norvegicus) (UniProt Q9R1A7). Nature of the test: qHTS assay for small molecule activators of the rat pregnane X receptor (rPXR) signaling pathway (AID 651751; call rule not given here; note: 0% is about no effect). The settings on record: rPXR reporter cells, luciferase (One-Glo), 24 h. (Quantitative high-throughput screening tests each substance at several concentrations.)

Test [3] in a line: qHTS assay for small molecule activators of the human pregnane X receptor (PXR) signaling pathway (AID 720659; call rule not given here; note: 0% is about no effect). The settings on record: DPX-2 HepG2 CYP3A4-luciferase, 24 h; series mostly up to 92.3 µM.
Setting [4] is: at 45.9 µM (top of the series), tumour line B.
Where [5] appears, read: at 45.9 µM (top of the series), tumour line D.
[6] abbreviates: at 46.1 µM (top of the series), tumour line C.
Where [7] appears, read: at 46 µM (top of the series), tumour line A.
[8] abbreviates: at 20 µM (top of the series), tumour line C.
Where [9] appears, read: at 21.2 µM (top of the series), tumour line B.
Where [10] appears, read: at 21.2 µM (top of the series), tumour line D.
Setting [11] is: at 21.3 µM (top of the series), tumour line A.

Where “and” joins values, the source holds several entries; their conditions need not be identical. Identical values can stand only once. Unmarked numbers belong to inactive results. Inconclusive results are not listed. Some structures have more than one record in an assay (separate samples or runs), and their calls can disagree. Calls of active or inactive are those of the source. Unless noted, calls come from the whole dose curve; as a rule, active = well fitted inhibition curve with a large enough effect; inconclusive = small, poorly fitted or top-dose-only effect; inactive = flat fitted curve, though single readings scatter.

Chain of Nuclear receptor subfamily 1 group I member 2 (Rattus norvegicus) (Q9R1A7 whole entry, looked up): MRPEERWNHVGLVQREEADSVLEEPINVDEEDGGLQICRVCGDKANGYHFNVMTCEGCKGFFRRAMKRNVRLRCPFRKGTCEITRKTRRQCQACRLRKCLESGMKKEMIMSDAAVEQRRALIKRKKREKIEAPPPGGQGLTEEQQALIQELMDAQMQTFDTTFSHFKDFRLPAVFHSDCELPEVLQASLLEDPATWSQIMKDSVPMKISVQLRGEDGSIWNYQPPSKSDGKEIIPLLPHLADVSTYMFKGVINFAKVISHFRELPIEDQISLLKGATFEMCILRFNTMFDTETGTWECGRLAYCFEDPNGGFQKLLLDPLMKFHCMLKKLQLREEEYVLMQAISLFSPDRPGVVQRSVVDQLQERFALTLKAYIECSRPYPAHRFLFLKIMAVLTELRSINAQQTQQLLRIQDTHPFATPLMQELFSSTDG

As to `CC(=O)Oc1ccc2c3c1O[C@H]1[C@@H](OC(C)=O)C=C[C@H]4[C@@H](C2)N(C)CC[C@@]341`, the activity, negative = cell killing in test [1] (setting [4]) was 1.1%; in test [1] (setting [5]), -2.21%; in test [1] (setting [6]) it was -13.5%; in test [1] (at 99.2 µM (top of the series), tumour line C), -29.8%; in test [1] (at 108 µM (top of the series), tumour line B), -14.9%. Moreover, the Potency entry in the test with astro is “inactive”.

Consider `ClC1C(Cl)C(Cl)C(Cl)C(Cl)C1Cl` (stereo not given), for which the activity, negative = cell killing was -3.31% in test [1] (setting [4]), -6.39% in test [1] (setting [5]), -20.5% in test [1] (setting [7]) and -11% in test [1] (setting [6]). In addition, in the test on astro, the Potency entry was “inactive”.

With `CN(C)[C@@H]1C(=O)C(C(N)=O)=C(O)[C@@]2(O)C(=O)C3=C(O)c4c(O)ccc(Cl)c4[C@@](C)(O)[C@H]3C[C@@H]12`, the activity, negative = cell killing in test [1] (setting [8]) is -1.9%; in test [1] (setting [9]), -17.1%; in test [1] (setting [10]) it was 7.37%; in test [1] (setting [11]) it was -17.5%. In the test with astro, the Potency result is “inactive”.

As to `Clc1ccc(Cl)cc1`, the activity, negative = cell killing was -3.79% in test [1] (setting [4]), -0.0641% in test [1] (setting [5]), -16.3% in test [1] (setting [7]) and -0.658% in test [1] (setting [6]). Besides, in the test with astro, the Potency result is “inactive”.

In the case of `CCN(CC)C(=O)N[C@H]1C[C@@H]2c3cccc4[nH]cc(c34)C[C@H]2N(C)C1`, the activity, negative = cell killing in test [1] (setting [4]) is -22.5%; in test [1] (setting [5]), -14.1%; in test [1] (setting [6]) it was -20.3%. In addition, the Potency in test [1] (tumour line A) is 22.4 µM (active). Besides, the Potency result with astro was “inactive”.

As for `CCCC(C)(COC(N)=O)COC(=O)NC1CC1` (stereo not given), the activity, negative = cell killing in test [1] (setting [4]) is -5.97%; in test [1] (setting [5]), -18%; in test [1] (setting [7]), -25.6%; in test [1] (setting [6]) it was -16.6%. The Potency entry in the test on astro was “inactive”.

As to `C[C@]12CC[C@H](OS(=O)(=O)O)CC1=CC[C@@H]1[C@@H]2CC[C@]2(C)C(=O)CC[C@@H]12`, the activity, negative = cell killing was 3.89% in test [1] (setting [4]), -2.35% in test [1] (setting [5]), -29.4% in test [1] (setting [7]) and -15.3% in test [1] (setting [6]). Also, in the test with astro, the Potency entry is “inactive”.

For the molecule `CCC(C)(S(=O)(=O)CC)S(=O)(=O)CC`, the activity, negative = cell killing in test [1] (setting [4]) is -9.18%; in test [1] (setting [5]), -21.6%; in test [1] (setting [7]), -5.61%; in test [1] (setting [6]) it was -8.4%. In addition, in the test on astro, the Potency result is “inactive”.

For the molecule `C[C@]12C[C@H]3S[C@H]3C[C@@H]1CC[C@@H]1[C@@H]2CC[C@]2(C)[C@@H](O)CC[C@@H]12`, the activity, negative = cell killing is -0.246% in test [1] (setting [8]), -21.3% in test [1] (setting [9]) and -16.8% in test [1] (setting [10]). Besides, the Potency in test [1] (tumour line A) is 14.1 µM (active). In the test on astro, the Potency result is “inactive”.

As for `CCC1(c2ccccc2)C(=O)NC(=O)N(C)C1=O` (stereo not given), the activity, negative = cell killing in test [1] (setting [4]) is -7.4%; in test [1] (setting [5]) it was -10.2%; in test [1] (setting [7]), -23%; in test [1] (setting [6]) it was 7.87%. Further, the Potency entry in the test on astro is “inactive”.

Regarding `CCCCC[C@@H](O)C1C(=O)OC(C)[C@H](O)/C=C/C=C/C=C/C=C/C=C(\C)C(O)C(O)C(O)C[C@H](O)C[C@H](O)C[C@H](O)C[C@H](O)C[C@@H]1O` (stereo not given in full), the activity, negative = cell killing in test [1] (setting [4]) was -7.45% and 7.1%; in test [1] (setting [5]) it was 14.9% and -7.76%; in test [1] (setting [7]), -18.3% and -29%; in test [1] (setting [6]), -15.7% and -7.35%. Moreover, in the test on astro, the Potency entry was “inactive”.

In the case of `C[C@H]1CC[C@]2(NC1)O[C@H]1C[C@H]3[C@@H]4CC[C@H]5C[C@@H](O)CC[C@]5(C)[C@H]4CC[C@]3(C)[C@H]1[C@@H]2C`, the activity, negative = cell killing in test [1] (setting [4]) was -14.5%; in test [1] (setting [5]), -28.2%; in test [1] (setting [6]) it was -9.91%. For the same molecule, the Potency in test [1] (tumour line A) is 8.91 µM (active). Besides, the Potency entry with astro was “inactive”.

For the molecule `CCNCC(O)c1cccc(O)c1` (stereo not given), the activity, negative = cell killing in test [1] (setting [8]) is 5.83%; in test [1] (setting [9]), -15.1%; in test [1] (setting [10]), -23%; in test [1] (setting [11]), -30.1%. Also, the Potency result in the test on astro was “inactive”.

`O=C/C=C/c1ccccc1`: the activity, negative = cell killing was 0.0687% in test [1] (setting [4]), -9.63% in test [1] (setting [5]), -23.4% in test [1] (setting [7]) and 1.48% in test [1] (setting [6]). For the same molecule, the Potency result with astro was “inactive”. The max response in test [2] was -2.3% and 9.18%. In test [3], the outcome was inactive.

As to `Cn1sc(Cl)cc1=O`, the activity, negative = cell killing was -15.7% in test [1] (setting [4]), -11.3% in test [1] (setting [5]), -21.6% in test [1] (setting [7]) and -21.9% in test [1] (setting [6]). For the same molecule, the Potency entry in the test on astro is “inactive”.

Regarding `CCC1(c2ccccc2)C(=O)NC(=O)NC1=O`, the activity, negative = cell killing is -10.3% in test [1] (setting [4]), 2.64% in test [1] (setting [5]), -5.16% in test [1] (setting [7]) and 3.61% in test [1] (setting [6]). In the test on astro, the Potency entry was “inactive”.

Turning to `CC1(C)[C@H](C=C(Cl)Cl)[C@H]1C(=O)OCc1c(F)c(F)cc(F)c1F`, the activity, negative = cell killing in test [1] (setting [4]) is -3.56%; in test [1] (setting [5]), -11.5%; in test [1] (setting [7]), -26.8%; in test [1] (setting [6]), -13.8%. The Potency result in the test on astro is “inactive”.

As to `O=c1[nH]c(=O)n(Cl)c(=O)n1Cl`, the activity, negative = cell killing is -3.23% in test [1] (setting [4]), -0.766% in test [1] (setting [5]), -8.9% in test [1] (setting [7]) and 7.98% in test [1] (setting [6]). Further, the Potency result in the test with astro was “inactive”. Further, in test [2], the max response was -4.63%. The call in test [3] was inactive.

As for `CCON=O`, the activity, negative = cell killing is -13.3% in test [1] (setting [4]), 8.29% in test [1] (setting [5]) and -23.8% in test [1] (setting [6]). In addition, the Potency in test [1] (tumour line A) was 0.224 µM (active). Further, the Potency entry in the test on astro was “inactive”.

Consider `O=c1ccc2cc(O[C@@H]3O[C@H](CO)[C@@H](O)[C@H](O)[C@H]3O)c(O)cc2o1`, for which the activity, negative = cell killing was -2.02% in test [1] (setting [8]), -12.8% in test [1] (setting [9]), -17.9% in test [1] (setting [10]) and -15.8% in test [1] (setting [11]). Also, in the test with astro, the Potency entry is “inactive”.

On to `CC(C)(O)[C@@H]1[C@H]2OC(=O)[C@@H]1[C@]1(O)C[C@H]3O[C@]34C(=O)O[C@H]2[C@]14C`, for which the activity, negative = cell killing is -2.1% and -10.8% in test [1] (setting [4]); 11.7% and -21% in test [1] (setting [5]); -37.4% and -27.2% in test [1] (setting [7]); -9.46% and -22% in test [1] (setting [6]). In addition, the Potency result in the test with astro was “inactive”.

On to `CC(C)Nc1ccc(Nc2ccccc2)cc1`, for which, in test [1] (setting [6]), the activity, negative = cell killing is -13.8%. Besides, the Potency in test [1] (tumour line A) is 11.2 µM (active); in test [1] (tumour line B) it was 17.8 µM (active); in test [1] (tumour line D), 20 µM (active); in the test on astro it was 22.4 µM (active).

For the origin of these results see PubChem BioAssay (NCATS).
